Screening data deposited in PubChem by several laboratories.
Shown are actives, neighbours in structure and some others; about 0.61% of the full set was active somewhere.
ugtP null kill = growth inhibition of ugtP-null S. aureus, primary screen, RN4220 ugtP deletion, OD600; 16 h; growth inhibition, % (test concentration not listed); 330,000 compounds, 0.54% hits; AID 1259309, 2017; in the data active = growth inhibition above about 68%;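 note: plate controls were untreated wells for no effect and antibiotic for full effect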
Mtb betalactam = beta-lactam sensitization of Mtb H37Rv, H37Rv | M. tuberculosis H37Rv growth with meropenem, percent inhibition | inhibition, % at 25 µM | 330,000 compounds, 0.27% hits | AID 434955, 2010; call rule not given here;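 note: growth measured after seven days incubation then overnight dye step; 0% = bacteria only wells and 100% = bacteria with antibiotic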
Sa RN4220 lethal = growth inhibition of S. aureus RN4220, primary screen, OD600 | 16 h | inhibition, % (test concentration not listed) | 330,000 compounds, 0.33% hits | AID 1259311, 2017; in the data active = inhibition above about 85%;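 note: plate controls were untreated cells for no effect and reference antibiotic for full effect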
Mtb hypoxia inh = PubChem AID 1159583 | M. tuberculosis hypoxia-regulated fluorescent reporter, fluorescence | fluorescence inhibition, % (concentration not given with the values) | 300,000 compounds, 0.1% hits; in the data active = fluorescence inhibition mostly above about 23%, no sharp cut-off; inactive = mostly below about 17%
Numbers without * were called inactive; nt = not tested or not shown.

SMILES	ugtP null kill	Mtb betalactam	Sa RN4220 lethal	Mtb hypoxia inh
O=c1ccsn1Cc1ccccc1	88*	1	4	7
Cc1ccc2c(c1)c(C1=c3ccccc3=NC1=O)c(O)n2C	97*	99	98*	24
Nc1nonc1-n1nnc(C(=O)NN=Cc2cccc(Cl)c2)c1CSc1ccc(Cl)cc1	-2	nt	4	15
Cc1nnc(NCc2ccccc2)c2ccccc12	-2	26	-5	81*
O=C(Nc1nnc(-c2ccc3c(c2)OCCO3)o1)c1ccc(Cc2ccccc2)cc1	100*	73	99*	8
Cc1nc2ccccc2c(=O)n1NC(=O)COc1ccccc1	0	4	2	9
CCCC1CC(C(=O)NC(C(C)Cl)C2OC(SC)C(O)C(O)C2O)N(C)C1 (configuration not stated)	100*	85	100*	44*
O=C(Nc1ccc(OCC(F)(F)C(F)F)c(C(F)(F)F)c1)c1ccccc1O	100*	26	112*	nt
Cc1cc(C(=O)NN=Cc2ccncc2)c2ccccc2n1	3	nt	1	13
O=c1nc2scc(-c3ccccc3)n2c2ccccc12	91*	4	-6	1
Brc1cc(Br)c2nc3c(cc2c1)CCC3	-3	46	11	54*
C=CCN1c2ccccc2[C@]23CC(C(=O)OC)N(C(=O)c4ccc(Br)cc4)C2=NC(C(=O)OC)=C(C(=O)OC)C13 (some centres not stated)	-7	nt	-4	-5
Cc1ccc(S(=O)(=O)N2CCN(c3ncnc4scc(-c5ccc(F)cc5)c34)CC2)cc1	99*	-6	98*	6
O=C1Nc2ccccc2/C1=C/C(=O)c1cccs1	94*	100	98	nt
CCN1C(=O)C2C(c3ccc(-c4ccc(F)cc4)cc3)N3CCCC[C@@]3(C(=O)OC)C2C1=O (some centres not stated)	9	nt	-5	11
O=C(NNC1=C(C(=O)C(F)(F)F)CCC1)c1ccccc1Cl	83	48	-13	4
Cc1ccc(S(=O)(=O)Nn2cnnc2)cc1	5	-6	4	-2
CC(=O)c1c(N2CCOCC2)nc2ccc(Br)cc2c1-c1ccccc1	85*	-1	-7	14
O=c1oc2ccccc2nc1/C=C(\O)c1ccccc1	-3	98	5	46*
COc1ccc(-n2c(SCc3ccc([N+](=O)[O-])cc3)nnc2-c2ccccc2)cc1	36	11	5	nt
COc1ccc(-c2csc3ncnc(N4CCN(S(=O)(=O)c5cccc(Br)c5)CC4)c23)cc1	-5	1	5	-6
O=c1[nH]sc2ccccc12	11	nt	-2	-1
CC(=NNC(=O)c1ccc(CN2CCOCC2)cc1)c1ccc([N+](=O)[O-])cc1	3	nt	7	-13
COc1cc(NC(=O)c2ccc([N+](=O)[O-])o2)ccc1NC(=O)c1cccs1	100*	67	100*	0
CC(C)CC(=O)NC(=S)Nc1ccc(NC(=O)c2cccs2)cc1	83*	-4	3	nt
SMILES	ugtP null kill	Mtb betalactam	Sa RN4220 lethal	Mtb hypoxia inh
O=C(CSc1nc2ccccc2s1)N1c2ccccc2Sc2ccc(Cl)cc21	15	21	-3	9
c1nc(CCOC2CCCCO2)cc2cc3c(cc12)OCO3 (configuration not stated)	5	nt	10	4
CCn1c(C)nc2cc(C(=O)NN=Cc3ccc(OC)c(O)c3)ccc21	9	nt	1	2
O=C(NCc1ccncc1)c1cccc(S(=O)(=O)N2CCc3ccccc32)c1	2	5	4	28*
CCSc1cc(N2CCCC2)nc(-c2ccc(C)cc2)n1	3	-1	4	-3
O=S(=O)(Nc1cccnc1Cl)c1ccc(-c2ccccc2)cc1	81	4	89*	1
C#CC[N+](C)(C)CCCCCCCC	15	3	7	3
CCOc1ccc(C=NOCC(=O)NC(c2ccccc2)c2ccccc2)cc1	35	nt	-12	-1
CC(=O)Nc1cccc(C(C)=NNC(N)=S)c1	8	nt	3	nt
Cc1ccc(NC(=O)c2ccccc2NS(=O)(=O)c2ccc(Cl)s2)cc1	90*	7	81	3
CCCCN(CC)S(=O)(=O)c1ccc(C(=O)Nc2nnc(-c3ccccc3Cl)o2)cc1	100*	91	100*	-3
CCOC(=O)/C(C#N)=C/C=C1\C=Cc2ccccc2N1CC	2	5	10	43*
C#CCOCCOCCOCCNc1nc(N2CCN(C(=O)C(CCCCN)n3cc(CCCC)nn3)CC2)nc(N2CCN(C(=O)C(CCCCN)n3cc(CCCC)nn3)CC2)n1 (configuration not stated)	0	nt	-1	-9
O=C(NN=C/C(Br)=C/c1ccccc1)c1ccccc1F	-8	nt	-3	-1
CS(=O)(=O)c1ccccc1-c1nnc(NC(=O)c2ccc(S(=O)(=O)N3CCCC3)cc2)o1	-2	-5	9	7
COc1ccccc1C(=O)NC(=S)NNC(=O)c1sc2ccccc2c1Cl	98*	81	100*	-10
Cc1c(OCc2ccccc2)c(=O)ccn1Cc1ccc(Cl)cc1	-26	97	-19	4
CCC1OC(=O)C(C)C(OC2C[C@@](C)(OC)C(O)C(C)O2)C(C)C(OC2OC(C)CC(N(C)C)C2O)[C@](C)(OC)CC(C)C(=O)C(C)C(O)[C@]1(C)O (some centres not stated)	100*	nt	101*	nt
Cc1ccc(Cn2ccc(=O)c(Cc3c(Cl)cccc3Cl)c2C)cc1	101*	30	100*	8
Nc1c(Cl)ncnc1NN=Cc1ccnc2ccccc12	-7	nt	1	-3
C#CCOCCOCCOCCNc1nc(N2CCN(C(=O)C(CCC(=O)O)n3cc(C(N)CCCCN)nn3)CC2)nc(N2CCN(C(=O)C(CC(N)=O)n3cc(C(N)C(C)CC)nn3)CC2)n1 (configuration not stated)	-1	nt	7	11
CCC(=O)Nc1cccc(C2=NOC3(C2)CC(C(N)=O)N(C(=O)CC)C3)c1 (configuration not stated)	1	nt	10	0
Cc1ccc(Nc2c(-c3ccccn3)nc3cc(C)ccn23)cc1	100*	98	100*	23
CCCCCCCCCn1ccc(=N)cc1	100*	-14	-1	13
COc1cc(N=Nc2ccccc2C(=O)O)ccc1O	0	5	4	48*
SMILES	ugtP null kill	Mtb betalactam	Sa RN4220 lethal	Mtb hypoxia inh
CCC1=NNc2cccc3c(OC)ccc1c23	-3	101	-5	60*
O=C(NN=Cc1cccnc1)c1ccc2c(c1)OCO2	-1	nt	2	-1
CN1/C(=C\C(=O)Nc2ccc(Br)cc2)C(C)(C)c2ccccc21	96*	97	94*	-2
Cc1onc(-c2ccccc2Cl)c1C(=O)NC1C(=O)N2C1SC(C)(C)C2C(=O)O (configuration not stated)	100*	nt	99*	6
O=C(Nc1nc2ccc(SC(F)F)cc2s1)c1ccc(NS(=O)(=O)c2ccc(F)c(F)c2)cc1	100*	100	100*	3
CCCCn1c(=O)c(C(=O)Nc2ccccn2)c(O)c2ccccc21	-9	97	5	-3
O=C(NNc1ccc(O)cc1)c1ccc(Br)cc1	91*	37	22	4
O=c1c2ccccc2oc2ccc(-c3ccc4[nH]ccc4c3)cc12	92*	16	13	3
CCCCN(CC)S(=O)(=O)c1ccc(C(=O)Nc2nnc(COC)o2)cc1	1	24	17	3
O=C(Nc1ccc(NC(=S)NC(=O)c2ccccc2F)cc1)c1cccs1	76	47	4	nt
O=C(CSc1nccc(-c2cccs2)n1)Nc1ccc(F)c(Cl)c1	89*	-14	83	5
O=C(NC(NC(=S)Nc1cccc(Cl)c1)C(Cl)(Cl)Cl)OCc1ccccc1 (configuration not stated)	96*	6	90*	-3
